# Hits are enriched below; roughly 2.9% of the tested compounds scored in any of these assays.
# proKLK7 act: proKLK7 (human) activation, primary screen; P49862; purified proKLK7, EDANS-DABCYL substrate fluorescence; 100% is mature enzyme control, 0% vehicle; activation, % at 7 µM; hit rate 0.9% among 370,000; AID 652039;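 active = activation above the mean of all tested compounds plus 3 SD, computed per campaign excluding outliers beyond control limits, cut at about 13% in these data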
# FAS TE block: FAS thioesterase (human) inhibition; hit rate 0.67% among 360,000; P49327; recombinant FAS-TE, OMFH fluorogenic substrate, fluorescence endpoint; inhibition, % at 15 µM; AID 602261;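 active = compounds whose normalised, plate-corrected inhibition of enzyme fluorescence in the single-dose primary screen is 50% or more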;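 also: 0% = DMSO with enzyme and 100% = substrate without enzyme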
# FXN GAA850 act: activators of GAA850 frataxin (FXN) promoter | HEK293 lucGAA850 FXN promoter luciferase reporter, 24 h; percent of 10 µM SAHA response | hit rate 0.56% among 360,000 | activation, % at 6 µM;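 active = activation above the average of all compounds screened plus 3 SD, cutoff fixed separately per campaign, cut at about 7.5% in these data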;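 also: 0% = DMSO wells and 100% = 10 µM SAHA wells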
# SMARCA2 activ: SMARCA2 function activation, primary screen; MG213 cells, MMTV-luciferase reporter, dexamethasone, overnight; hit rate 1% among 370,000; activation, % at 9.1 µM; in the data active = activation above about 7.8%;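 also: 0% = vehicle wells and 100% = reference activator wells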
# * marks the source's active call; other numbers are inactive results; / = no result given.
SMILES,proKLK7 act,FAS TE block,FXN GAA850 act,SMARCA2 activ
CCc1ccc(NC(=O)c2cnn(-c3ccccc3)c2C)cc1,0,-4,1,5
CCOc1ccc(N=Cc2ccc([N+](=O)[O-])cc2)c(O)c1,18*,0,2,2
O=C(O)/C(=C\c1cccc(F)c1)c1ccc(S(=O)(=O)N2CCCCC2)s1,-1,-8,-1,-2
CCn1c(Cc2ccc(OC)cc2)nnc1SCC(=O)N1CCN(c2ccccc2)CC1,-1,-4,-3,-4
CCN(CC)C1=N/C(=C\c2ccc(OC)cc2)C(=O)N1c1ccccc1,-1,20,-7,-3
CN(c1ccc(C(=O)Nc2ccc3c(c2)OCO3)cc1)S(C)(=O)=O,0,-6,4,-2
CCc1nnc(NC(=S)Nc2ccccc2)s1,0,-10,5,7.8*
CCOC(=O)CC(=O)CSc1nc2ccc(C)cc2cc1C#N,0,0,6,8.8*
COc1ccc2c(c1)c(CC(=O)Nc1nnc(C3CC3)s1)c(C)n2C(=O)c1ccc(Cl)cc1,-1,-1,-10,-4
CC(C)(C)OC(=O)NCCC(=O)Oc1ccc2ccc(=O)oc2c1,/,34,-1,/
O=C(NCCO)C(=O)Nc1cc2c3c(c1)CC(=O)N3CCC2,-1,-7,1,-1
O=C(CN1C(=O)c2ccccc2C1=O)NCCOc1ccccc1,0,-3,1,-3
NC(=S)Nc1cc2ccccc2c2ccccc12,14*,-20,0,-4
O=S(=O)(c1ccccc1)[C@@]1(c2ccccc2)C[C@@H]2ON=C(c3cccc(Br)c3)[C@@H]2C1,0,55*,-3,0
NC1(C(=O)O)CCCCC1c1ccccc1 (stereo unspecified),0,-8,1,3
CCCc1cc(=O)oc2c3c(cc(OCC(=O)NCc4ccccn4)c12)OC(C)(C)CC3,-12,3,-1,2
Cc1ccc(C(=O)NC(=S)Nc2ccc(N3CCOCC3)cc2)c(C)c1,0,12,0,7.9*
O=C(CSc1nnc(NC(=O)c2ccc(F)cc2)s1)NC1CCCC1,0,-7,3,1
CCCOC(=S)N/C(=N\S(=O)(=O)c1ccccc1)c1ccccc1,0,-4,-1,7.9*
Cc1c(C)c2c(OCC(=O)N3CCC(C(N)=O)CC3)cc3c(c2oc1=O)CCC(C)(C)O3,32*,-7,3,0
CCN(CC)CCNC(=O)c1cc2c(-c3ccc(Cl)cc3)nn(C)c2s1,17*,2,-1,11*
CCOC(=O)C(C)Sc1nc(-c2cccs2)ccc1C#N (stereo unspecified),-4,47,3,-4
CCOC(=O)COc1ccc(Oc2nc(C)cc(OC)n2)nn1,1,-10,0,7.8*
COc1ccc(C(=O)C(C)OC(=O)c2cccc(S(=O)(=O)Nc3cc(Cl)c(OC)cc3OC)c2)cc1 (stereo unspecified),/,57*,0,/
COc1ccc(-n2c(C)cc(C3=NNC(=NC4CC4)SC3)c2C)cc1,1,-91,6,9.8*
SMILES,proKLK7 act,FAS TE block,FXN GAA850 act,SMARCA2 activ
Clc1ccc(OCCCN2CCCC2)cc1Cl,0,-10,1,7.8*
Cc1ccccc1CN1C(=O)c2ccccc2C1c1nnnn1-c1ccc2c(c1)OCCO2 (stereo unspecified),0,3,/,7.9*
CC(C)(C)NC(=O)C[C@H]1C[C@H](C(=O)N2CCOCC2)[C@@]2(CCC3CCCC3)c3[nH]c4cc(-c5ccco5)ccc4c3CCN2C1=O,/,58*,0,/
O=C(CS(=O)CC(=O)Nc1ccc(Cl)cc1)NCC1OCCc2ccccc21 (stereo unspecified),0,-8,-2,0
CCOc1ccccc1Nc1nnc(Cc2ccccc2Cl)c(=O)[nH]1,0,-79,0,-2
CCCCc1ccc(NC(=O)C2CCCC2)cc1,0,15,3,7.8*
CCOc1ccc(-c2c(C(=O)N/N=C/c3cccs3)nnn2-c2nonc2N)cc1,0,-1,0,-3
Nc1nnc(-c2cc3ccccc3oc2=O)s1,-69,-6,3,7.9*
Cc1ccc(C)c(NC(=O)C(OC(=O)c2ccc(CO)cc2)c2ccccc2)c1 (stereo unspecified),0,-2,-1,0
N#Cc1cccn1-c1nccc(-c2cccs2)n1,0,10,4,3
N=c1c(S(=O)(=O)c2ccc(Cl)cc2)cc2c(=O)n3ccccc3nc2n1C1CCCCC1,0,65*,2,-1
COc1ccc(/C(C)=N/Nc2nccnc2Cl)cc1,0,-2,5,7.9*
COc1ccc(C(=O)NNC2CC(=O)N(Cc3ccccc3)C2=O)cc1OC (stereo unspecified),0,-8,0,7.9*
Cc1ccsc1/C=N/N1CCN(c2ccccc2)CC1,-1,8,7.8*,4
O=C(O)c1cccc2cccc(-c3c4ccc(=O)c(O)c-4oc4c(O)c(O)ccc34)c12,19*,19,1,-4
O=C(CCN1C(=O)c2cccc3cccc(c23)C1=O)Nc1ccccc1,0,-1,2,7.9*
Cc1ccc(CCN=c2c([N+](=O)[O-])nn(-c3ccccc3)n2O)cc1,0,5,-1,-2
Cc1occc1C(=O)N/N=C/C=C/c1ccccc1,0,-4,6,7.9*
O=C1[C@H]2[C@@H](c3ccc(F)cc3)N3C(=O)N(c4ccc(Br)cc4)C(=O)[C@@]3(Cc3ccc(Cl)cc3)[C@H]2C(=O)N1C1CCCCC1,-1,94*,9.5*,-1
Cc1ccc(S(=O)(=O)NCc2ccc(C(=O)N3CCCC3)cc2)cc1,0,-9,2,-2
COc1ccc(-c2cc(C(=O)N/N=C/c3ccc4c(c3)OCO4)c3ccccc3n2)c(OC)c1,-122,51*,-1,-7
O=C(NNc1ccc([N+](=O)[O-])cc1)C1C2CCCCC21 (stereo unspecified),0,14,2,-2
CCN(CC)c1ccc(C=Nn2c(-c3cc(C)[nH]n3)n[nH]c2=S)cc1,1,/,/,-1
CCOC(=O)N1CCN(C(=O)c2ccc3c(c2)N(CC)CCS3)CC1,14*,-7,-1,-3
O=c1oc2cc(O[C@@H]3OC[C@@H](O)[C@H](O)[C@H]3O)ccc2c2ccccc12,-14,-4,0,1
CCOc1ccc(C(C)=O)cc1COC(=O)c1cc([N+](=O)[O-])ccc1N1CCOCC1,0,38,0,-2
CCCCNc1c(-c2ccc(SC(C)CC)cc2)nc2cnccn12 (stereo unspecified),/,55*,4,/
N#C/C(=C/c1ccc(N2CCOCC2)o1)c1ccc(Br)cc1,-1,-31,16*,3
NS(=O)(=O)c1ccc(CCNc2ncnc3c2c(-c2ccccc2)cn3-c2ccc(F)cc2)cc1,0,11,1,-1
Oc1c(C=Nc2cccnc2)sc2ccccc12,-1,-6,0,7.9*
